In the library only some 3.1% were active in any assay of this set; here they are far more common.
EP2 mod: modulators of human EP2 prostaglandin E2 receptor | P43116 | 0.83% of 260,000 active | induction, % at 25 µM | AID 940 | EP2-expressing cells, cAMP HTRF FRET, PGE2 co-stimulation;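 active = compounds whose cAMP rise, as percent of the full-agonist control response, exceeds 60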;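 also: rat C6 glioma line stably carrying human EP2 under a CMV promoter; the protocol text gives 20 µM as final concentration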
Target sequence (P43116 whole entry, looked up): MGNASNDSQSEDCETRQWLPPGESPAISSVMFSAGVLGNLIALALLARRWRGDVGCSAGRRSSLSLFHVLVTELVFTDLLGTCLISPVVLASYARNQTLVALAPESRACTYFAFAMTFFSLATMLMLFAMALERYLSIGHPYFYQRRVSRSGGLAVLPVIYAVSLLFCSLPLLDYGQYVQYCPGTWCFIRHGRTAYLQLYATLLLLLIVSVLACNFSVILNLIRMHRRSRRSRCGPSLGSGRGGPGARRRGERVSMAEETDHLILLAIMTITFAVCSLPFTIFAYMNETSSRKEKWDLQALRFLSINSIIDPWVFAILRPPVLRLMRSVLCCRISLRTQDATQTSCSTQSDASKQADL
S1P3 antagonist: blocks the human S1P3 receptor. CHO S1P3 NFAT-BLA reporter, FRET fluorescence, antagonist mode. inhibition, % at 4.98 µM. 0.27% of 170,000 active. AID 485;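 active = inhibition above the plate cutoff, the mean inhibition of test wells on that plate plus 3 SD, cut at about 28% in these data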;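 also: cells challenged with S1P at its EC80 of 0.8 µM; blue over green emission ratio from cleaved BLA substrate after 4 h stimulation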
EP2 antag: EP2 receptor (human) inhibition; 0.52% of 260,000 active; AID 1422; inhibition, % at 25 µM; C6 glioma cells expressing human EP2, cAMP TR-FRET; cells stimulated with saturating PGE2;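 active = percent inhibition above 40 after rounding to a whole number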;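 also: rat C6 glioma host cells with rolipram phosphodiesterase inhibitor present; the protocol text gives 20 µM as final concentration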
KCC2 mod: modulates chloride dependent transport by human KCC2; KCC2 cells, thallium flux FluoZin-2 fluorescence; Q9H2X9; B-score of Tl+ flux slope (higher = more flux/activation; lower = inhibition) at 10 µM; 2.2% of 190,000 active;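 active = thallium flux slope and its plate-corrected score both differing from the plate sample mean at a set confidence after two filtering rounds, in either direction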;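 also: slope of fluorescence scaled to starting intensity during 10 to 20 s after thallium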
Hits are given with their value; n = inactive; x = no result given; ! = not active in a repeat.

SMILES	EP2 mod	S1P3 antagonist	EP2 antag	KCC2 mod
O=C(Nc1nnc(-c2ccc(Cl)cc2)o1)c1cccc(N2C(=O)CCC2=O)c1	n	n	n	17
CCCCN(CCCC)C(=S)N/N=C/c1c(C)[nH]n(-c2ccccc2)c1=O	n	x	n	22.9
CCCn1nnc(NC(=O)c2sc3ccccc3c2Cl)n1	n	n	64	x
CC(C)(C)C1=NN(CC(=O)NCc2ccncc2)C(=O)c2cc3sccc3n2C1	n	x	n	x
Cn1c(=O)[nH]c(=O)c2c1nc(NC1CCCC1)n2CCCc1ccccc1	n	x	n	x
COc1cc(C=O)ccc1OCCOCCOc1ccc(Cl)cc1	n	x	n	x
O=C(O)c1c(Cl)c(Cl)c(Cl)c(Cl)c1C(=O)Nc1ccc2cn[nH]c2c1	n	x	57.8	x
CCC(c1nnnn1C(C)(C)C)N(CCc1ccccc1C)Cc1cc2cc(C)ccc2[nH]c1=O (configuration not stated)	64.9	x	n	x
COc1ccc(C(=O)NC(=S)Nc2ccc(S(=O)(=O)Nc3nccs3)cc2)cc1	n	x	49.4	x
COc1ccccc1CN(Cc1cc2cc(C)c(C)cc2[nH]c1=O)C(=O)c1ccc(OC)c(OC)c1	n	x	n	x
COc1ccccc1CC(=O)N1CCC(n2nc(-c3cccs3)ccc2=O)CC1	n	x	x	x
O=C(O)CSc1nnnn1-c1ccccc1	n	x	n	n
Cc1ccc(NC(=O)COc2ccc(S(=O)(=O)N3CCCC3)cc2)cc1C	n	x	n	x
Cc1ccc(/C=N/NC(=O)c2ccoc2C)s1	n	n	n	n
CC(=O)n1cc([C@H]2C=C(C(=O)NCc3ccccc3)O[C@@H](OCc3ccc(CO)cc3)C2)c2ccccc21	n	n	n	-2.8
NS(=O)(=O)c1cc2c(cc1Cl)N[C@H](Cc1ccccc1)NS2(=O)=O	n	x	53.0	x
C=CCN(C#N)c1nc(NCC)nc(NCC)n1	n	x	n	x
CC1CCN(c2ccccc2NC(=S)NC(=O)c2ccco2)CC1	x	x	n	15.4
C/C(=N\NC(=S)Nc1cccc(C)c1)c1ccccc1	n	x	n	7.42
OC[C@@H]1O[C@H](N2CCN([C@@H]3O[C@H](CO)[C@@H](O)[C@H](O)[C@H]3O)CC2)[C@@H](O)[C@H](O)[C@H]1O	n	x	49.0	x
Brc1ccc(-c2nn3c(-c4ccco4)nnc3s2)o1	n	n	43	n
CCc1nn(CC(=O)NCc2ccco2)c(=O)c2cc3ccsc3n12	n	x	x	x
CCCCn1c(O)c(N=Nc2ccccn2)c2ccccc21	n	n	n	11.4
CCn1c(O)c(N=Nc2ccc3ccccc3n2)c2ccccc21	n	n	n	n
CCCOC(=O)Cn1cnc2sc(C(=O)OCC)c(C)c2c1=O	n	x	n	x
SMILES	EP2 mod	S1P3 antagonist	EP2 antag	KCC2 mod
Cc1cccc(C(=O)NC(=S)Nc2ccccc2C(F)(F)F)c1	n	n	n	19.1
Clc1ccc2c(c1Cl)NC(c1ccccn1)C1CC=CC21 (configuration not stated)	n	x	n	x
Cc1cc(-c2csc3nc[nH]c(=S)c23)cc(C)c1C	n	n	n	85.1
CCC(C)(C)n1nnnc1C(C(C)C)N(Cc1ccccc1)Cc1cc2cc(C)ccc2[nH]c1=O (configuration not stated)	79.6	x	n	x
CCC(c1nnnn1CCOC)N(Cc1ccc(C)cc1)Cc1cc2cc(OC)ccc2[nH]c1=O (configuration not stated)	n	n	n	-3.13
O=C(CCCN1C(=O)/C(=C/c2ccccc2)SC1=S)Nc1cccc(O)c1	n	n	70.4	n
CN1[C@@H](C(=O)Nc2c(Cl)cccc2Cl)C[C@@H](c2cccs2)NS1(=O)=O	n	x	x	x
C[C@]12CC[C@H](O)C[C@@H]1CC[C@H]1[C@H]2CC[C@]2(C)[C@@H]1CC[C@H]2c1cc(C(F)(F)F)n[nH]1	n	x	54.5	x
Fc1ccc2nc(Nc3nc4c(F)cccc4s3)sc2c1	n	n	n	38
O=C(Nc1c(C(=O)C2CC2)oc2ccccc12)c1ccc(Cl)cc1	64.2	n	n	n
COc1ccc(C(=O)CC(=O)C(=O)NCCc2cccc(C)c2)cc1	n	n	n	8.33
Cc1ccccc1C1c2[nH]c3ccccc3c2CCN1CCCn1cccn1 (configuration not stated)	63.6	n	n	x
O=C(N/N=C/c1cn(Cc2ccccc2)c2ccccc12)c1cccnc1	n	28.2	n	n
C=CCn1c(=NC(=O)C2COc3ccccc3O2)sc2cc(S(N)(=O)=O)ccc21 (configuration not stated)	n	n	n	n
CC(NC(=O)c1ccccc1Cl)c1n[nH]c(=S)n1C (configuration not stated)	n	x	n	x
O=C(NC(=S)N1CCN(c2ccc(C(F)(F)F)cc2[N+](=O)[O-])CC1)c1cccs1	n	n	n	64
COc1ccc(CCNC(=O)c2ccc(-c3ccc([N+](=O)[O-])cc3Cl)o2)cc1OC	n	n	n	n
CC(C)Cn1cnc2c(SCc3ccc(Cl)cc3Cl)nc(N)nc21	n	x	52.5	x
CC(C)(C)NCC(O)c1cc(O)cc(O)c1 (configuration not stated)	n	n	n	n
CCOC(=O)C1=C(C)NC(=S)N(C(C)=O)C1c1ccccc1 (configuration not stated)	64.8	x	x	x
CC(C)(C)NCC(O)c1ccc(O)c(CO)c1 (configuration not stated)	78.0!	x	n	x
CCOC(=O)c1c(-c2ccc(C)o2)csc1NC(=S)NC(=O)c1ccccc1Br	n	x	n	x
CCOC(=O)c1sc(NC(=O)c2ccc(OC)cc2)c(C#N)c1C	n	x	n	x
CCc1ccc2[nH]c(=O)c(CN(CC3CCCO3)C(=S)NC3CCCCC3)cc2c1 (configuration not stated)	81.5	x	n	x
CC(C)NC[C@@H](O)c1ccc(O)c(O)c1	80.0	n	n	n
SMILES	EP2 mod	S1P3 antagonist	EP2 antag	KCC2 mod
COc1ccccc1C1(O)CCN(Cc2cnn(-c3ccccc3)c2)CC1	n	x	n	x
CC(C)C(=O)Nc1nnc(CCN2CCCCC2)s1	n	x	n	x
N#CC1=C(N)SC(N)=C(C#N)C1c1ccc(C(F)(F)F)cc1	n	n	49	n
CCOC(=O)c1sc2nc(N3CCOCC3)c3c(c2c1N)CCCC3	n	n	n	x
CCc1c(C)nc2ncnn2c1N1CCCC(C(=O)Nc2nnc(C)s2)C1 (configuration not stated)	n	x	n	x
Cc1nc2c(c(=O)[nH]1)CN(Cc1ccc(F)c(F)c1)CC2	n	x	n	x
COc1cccc(C(=O)COc2ccccc2-c2ccccc2)c1	61.2	n	n	n
COc1ccc(Br)cc1S(=O)(=O)N1CCN(C)CC1	n	x	n	x
Cn1c(=S)[nH]c2scc(-c3cccs3)c2c1=O	n	n	78	59
O=C(Nc1nc2ccc(Cl)cc2s1)c1ccc(Br)o1	n	n	n	n
CC1(C)Oc2ccc(S(=O)(=O)N3CCNC(=O)C3)cc2NC1=O	n	x	n	x
C/C(CCc1oc2ccc(Br)cc2c1-c1ccc(C)o1)=N/O	62.5	n	n	n
CCc1nnc(NS(=O)(=O)c2ccc(NC(=S)NC(=O)c3ccccc3)cc2)s1	n	n	n	n
Cc1ccc(-c2csc3nc[nH]c(=S)c23)cc1	n	n	n	49.7
